Screening results from PubChem BioAssay.
NADH coupling = inhibition of NAD/NADH coupling enzymes, library profiling; AID 774; coupled PK/LDH NADH assays, four targets; IC50, µM (titrated, usually from 10 µM), for inactives: top-dose inhibition; hit rate 0.02% among 65,000;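 active means single-dose screening hits from any of four coupled enzyme assays that gave an IC50 when retested across doses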;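 further: the DPM-DC format reads NADH fluorescence rather than 340 nm absorbance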
Abs 340nm = absorbance at 340 nm | fold change at 10 µM | 65,000 tested, under 10 active | compound absorbance at 340 nm, fold over control;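 active means at 10 µM dose, initial 340 nm absorbance at least 2 fold that of control wells; inactive means change under 2 fold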;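 further: initial absorbance extrapolated from kinetic A340 decline of NADH oxidation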
MK inhibit = inhibitors of Streptococcus pneumoniae mevalonate kinase. hit rate 0.48% among 65,000. inhibition, % at 10 µM. purified MK, PK/LDH-coupled NADH absorbance 340 nm;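 active means ranked among the strongest by inhibition in the single 10 µM screen, a fixed top-ranked set picked for dose follow-up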
Autofluor 339 = intrinsic fluorescence of library compounds, ex339/em460 – biochemical, MLSMR library, data from DPM-DC assay, artefact control, profiling panel | compound autofluorescence, ex339/em460 nm, NADH buffer; stronger effect = higher value; 1 = no-compound wells, NADH background | fluorescence fold increase at 10 µM | hit rate 5.5% among 65,000 | AID 709;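 active means at 10 µM, mean starting fluorescence two-fold or more over control wells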;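 further: signal is the first read of a kinetic run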
Spn PMK inh = blocks S. pneumoniae phosphomevalonate kinase; purified PMK, PK/LDH-coupled NADH absorbance 340 nm; inhibition, % at 10 µM; hit rate 0.49% among 65,000; AID 539;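 active means top-ranked compounds by inhibition in the single 10 µM screen, taking a fixed number of the strongest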;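 further: 0% = full reaction with DMSO carrier and 100% = background rate without enzyme reaction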
DPM-DC inhibit = blocks S. pneumoniae diphosphomevalonate decarboxylase | purified DPM-DC, PK/LDH coupled NADH fluorescence | hit rate 0.49% among 65,000 | calls only at 10 µM | AID 556;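 active means the 320 compounds with the highest percent inhibition in the single-dose primary screen, excluding strongly autofluorescent ones, cut at about 32% in these data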;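 further: kinetic rate of NADH fluorescence loss reporting ADP formed by the decarboxylase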
* = called active by the depositor; i = inactive; . = no result shown; + = active, no number; [ ] = dose if it differs, or a comment. Sampled rows, rich in hits. Any-hit rate of the full collection: about 6.3%.

SMILES | NADH coupling | Abs 340nm | MK inhibit | Autofluor 339 | Spn PMK inh | DPM-DC inhibit
CCN1c2ccccc2-c2nc3ccccc3n2C1c1ccccn1 (configuration not stated) | 8.0% | 1.02 | 10.0 | 3.79* | 5.0 | .
COC(=O)c1c(N)n(-c2ccc(NC(C)=O)cc2)c2nc3ccccc3nc12 | 8.0% | 1.13 | 6.0 | 3.82* | 9.0 | .
c1ccc(Cn2nnc3c(NCC4CCCO4)ncnc32)cc1 (configuration not stated) | 5.0% | 0.96 | 7.0 | 1.09 | 9.0 | i
CC1Cc2ccccc2N1C(=O)Cn1c(=O)oc2cc(S(=O)(=O)N3CCCCC3)ccc21 (configuration not stated) | 3.0% | 1.04 | 10.0 | 1.06 | 0.0 | i
CCOc1ccc2oc(-c3ccccc3)c(C(=O)O)c2c1 | 8.0% | 1.05 | 5.0 | 3.88* | 11.0 | .
CC(OC(=O)c1ccccc1NCc1ccco1)C(=O)Nc1ncc(Cl)cc1Cl (configuration not stated) | 2.0% | 1.12 | 3.0 | 2.23* | 0.0 | .
COc1ccc(OC)c(N=c2oc3cc(O)ccc3cc2C(N)=O)c1 | 7.0% | 1.05 | 9.0 | 3.26* | 4.0 | .
Cc1ccc2c(c1)c1ncnc(N3CCOCC3)c1n2C | 5.0% | 1.04 | 8.0 | 3.76* | 2.0 | .
Cc1cn2nc(N)c3ccccc3c2n1 | 8.0% | 1 | 2.0 | 4.97* | 13.0 | .
N#Cc1c(N)nc(N2CCCC2)c(C#N)c1-c1ccc(Cl)cc1 | 4.0% | 1.03 | 3.0 | 1.09 | 8.0 | i
NC(=O)c1cc2ccc(O)cc2oc1=Nc1ccccc1 | 9.0% | 1.07 | 7.0 | 1.89 | 8.0 | i
CCOC(=O)c1ccc2c(c1)nc(SCc1cn3ccsc3n1)n2CC | 6.0% | 1 | 2.0 | 1.1 | 16.0 | i
COCCNC(=O)c1c(N)sc2c1CCCC2 | 11.0% | 1.03 | 2.0 | 2.12* | 12.0 | i
COc1cc2c(C#N)c(N3CCN(c4ccccc4OC)CC3)nc(N)c2c(N)n1 | 3.0% | 1.01 | 12.0 | 2.38* | 0.0 | +[fluoresces]
CCC(=O)Nc1cccc(NC(=O)CSc2nnnn2Cc2ccccc2)c1 | 16.0% | 1.01 | 7.0 | 1.34 | 8.0 | +
COCc1cc(C)n(CC(=O)NC(C)c2ccccc2)c(=O)c1C#N (configuration not stated) | 9.0% | 1.09 | 5.0 | 3.77* | 13.0 | .
COCCNC(=O)c1c(N)n(-c2cccc(C)c2)c2nc3ccccc3nc12 | 9.0% | 1 | 11.0 | 3.87* | 7.0 | .
CCOc1cccc2sc(NC(=O)c3ccc(Br)s3)nc12 | 1.0% | 1.15 | 1.0 | 2.09* | 0.0 | .
COc1ccc2[nH]c(=O)c(CN(C(=O)c3ccncc3)C(C)C)cc2c1 | 5.0% | 1.02 | 1.0 | 1.66 | 11.0 | i
CCOC(=O)c1[nH]c2ccc(C)cc2c1NC(=O)CN1CCCCC1 | 6.0% | 1.01 | 10.0 | 1.75 | 2.0 | i
CCn1ncc(Cl)c1C(=O)NC(C)c1ccccc1 (configuration not stated) | 1.0% | 1.07 | 4.0 | 1.14 | 0.0 | i
CCC1Oc2ccccc2N(CC(=O)NCCCN2CCN(Cc3ccccc3)CC2)C1=O (configuration not stated) | 5.0% | 0.99 | 0.0 | 1.03 | 15.0 | i
CCC1(CC)Nc2ccccc2C(=O)N1c1ccc(NC(C)=O)cc1 | 11.0% | 1.02 | 5.0 | 3.73* | 17.0 | .
COC(=O)CSc1nc2nc(C)cc(C)n2n1 | 5.0% | 0.97 | 7.0 | 1.03 | 2.0 | i
O=c1c2ccccc2nc2n1CCN2Cc1ccc(Cl)cc1 | 5.0% | 1.04 | 9.0 | 2.18* | 1.0 | .
SMILES | NADH coupling | Abs 340nm | MK inhibit | Autofluor 339 | Spn PMK inh | DPM-DC inhibit
N=c1c(C(=O)NCc2ccc(F)cc2)cc2c(=O)n3ccccc3nc2n1CC1CCCO1 (configuration not stated) | 7.0% | 1.04 | 5.0 | 3.86* | 9.0 | .
CCOC(=O)c1oc2ccccc2c1NC(=O)c1ccccc1OC | 6.0% | 1.03 | 5.0 | 1.49 | 13.0 | i
O=C(Nc1nnc(-c2ccncc2)s1)C1CCCO1 (configuration not stated) | 3.0% | 1.15 | 6.0 | 3.69* | 0.0 | .
CCOC(=O)c1oc2ccccc2c1NC(=O)COc1cccc(OC)c1 | 8.0% | 1.07 | 3.0 | 2.92* | 11.0 | i
c1ccc2sc(SCc3ccc(-c4nnco4)cc3)nc2c1 | 14.0% | 1.01 | 5.0 | 1 | 30.0* | i
Cc1cccc(-c2nc(CS(=O)CC(=O)NC3CCCC3)c(C)o2)c1 (configuration not stated) | 3.0% | 1.06 | 2.0 | 1.07 | 5.0 | i
N#Cc1c(-c2cccs2)cc(-c2ccccn2)nc1N | 10.0% | 1.04 | 6.0 | 3.75* | 13.0 | .
CCN(CC)c1ccc(-c2nn3c(-c4n[nH]c5c4CCC5)nnc3s2)cc1 | 14.0% | 1.13 | 3.0 | 2.88* | 9.0 | i
CC(C)(C)NC(=O)CSc1nnc(-c2ccccn2)n1-c1ccccc1 | 5.0% | 0.98 | 3.0 | 1.01 | 28.0* | i
c1ccc(-c2nc3ccccc3o2)nc1 | 5.0% | 0.98 | 4.0 | 1.07 | 12.0 | i
Cc1ccc2c(c1)c1ncnc(N3CCN(c4ccccc4)CC3)c1n2C | 2.0% | 1.02 | 6.0 | 1.87 | 0.0 | i
CCOC(=O)c1oc2nc3c(cc2c1N)COC(C)(C)C3 | 13.0% | 1.07 | 11.0 | 2.79* | 6.0 | i
COCCCn1c(=NC(=O)c2ccncc2)c(C#N)cc2c(=O)n3cccc(C)c3nc21 | 5.0% | 1.1 | 9.0 | 3.92* | 0.0 | .
Cc1ccc2[nH]c3c(=O)n(CCCN4CCN(C)CC4)cnc3c2c1 | 8.0% | 0.99 | 10.0 | 2.11* | 12.0 | i
N#CC(C(=O)NC1CC1)c1nc2ccccc2nc1N1CCCC1 (configuration not stated) | 9.0% | 1.04 | 0.0 | 1.84 | 16.0 | i
COC(=O)c1sc2ccccc2c1C(=O)OC | 5.0% | 1 | 1.0 | 1.17 | 14.0 | i
NC(=O)c1cnn2c(C(F)(F)F)cc(-c3ccc(F)cc3)nc12 | 8.0% | 1.06 | 7.0 | 2.06* | 12.0 | i
CCc1nnc(NC(=O)CSc2nnc(-c3ccccc3NC(=O)c3ccccc3)o2)s1 | 5.0% | 1.11 | 8.0 | 2.14* | 8.0 | i
Cc1cc(C)c(S(=O)(=O)NCc2cn3c(C)csc3n2)c(C)c1 | 3.0% | 0.99 | 4.0 | 1.12 | 6.0 | i
Cc1cc(NC(=O)C2CC(c3ccc(F)cc3)=NO2)no1 (configuration not stated) | 7.0% | 1 | 7.0 | 1.07 | 11.0 | i
CCOc1ccc(Nc2nc(Cc3nnc(SCC(=O)NCC4CCCO4)n3C)cs2)cc1 (configuration not stated) | 7.0% | 0.95 | 5.0 | 1.07 | 16.0 | i
